Only some compounds are listed: those with a hit (about 3.2% of all), similar ones and a draw of the others.
Y pestis TopoI: inhibitors of Yersinia pestis topoisomerase I; Y. pestis Topo-I cleavage product accumulation, plate reader; activity, % at 10 µM; hit rate 0.064% among 360,000; AID 504884; in the data active = activity above about 50%, passing the limit was not always enough
GDH-TPI counter-1: inhibits GDH-TPI coupling enzymes, artifact for Mtb FBA screen; GDH-TPI coupled enzyme counterscreen, NADH absorbance; inhibition, % at 4.8 µM; hit rate 1.2% among 360,000; in the data active = inhibition above about 30%;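 also: 0% = DMSO wells and 100% = wells lacking the enzyme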
Mtb FBA inh: Mtb fructose-bisphosphate aldolase inhibition; purified M. tuberculosis FBA, fluorescence read-out; P9WQA3; hit rate 2.3% among 360,000; inhibition, % at 1 µM;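 also: 0% = vehicle and 100% = reference inhibitor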
TcdB GH inh: TcdB glycohydrolase inhibition | TcdB glycohydrolase enzymatic assay, plate reader | inhibition, % at 9.99 µM | P18177 | hit rate 0.24% among 350,000; in the data active = inhibition above about 10%
PrPC surface inh: reduces human prion protein on the cell surface; P04156; cell surface PrPC, TR-FRET read-out; inhibition, % at 13.8 µM; hit rate 0.43% among 370,000; AID 720596; in the data active = inhibition above about 24%; also: 0% = median of the test wells and 100% = reference compound wells
Mtb FBA inh conf: Mtb FBA inhibition, confirmed | shares compounds with Mtb FBA inh | purified M. tuberculosis FBA, fluorescence read-out | inhibition, % at 1 µM | hit rate 78% among 5,600 | AID 651616;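 also: 0% = vehicle wells and 100% = reference inhibitor wells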
GDH-TPI counter-2: counter-screen for M. tuberculosis FBA inhibitors: GDH-TPI coupled enzyme inhibition; shares compounds with Mtb FBA inh; GDH-TPI coupled enzyme counterscreen, fluorescence; inhibition, % at 1 µM; hit rate 81% among 5,600; AID 652141; in the data active = inhibition above about 10%
GDH-TPI DR: inhibits GDH-TPI coupling enzymes in dose response; shares compounds with Mtb FBA inh; GDH-TPI coupled enzyme assay, fluorescence, artifact counterscreen; IC50, µM; hit rate 79% among 170; call rule not given here
* hit, by the source's call; · = no result given; + = active, no number. Rule as the data show it, unless noted: active = inhibition above about 27%; inactive = the rest.

SMILES	Y pestis TopoI	GDH-TPI counter-1	Mtb FBA inh	TcdB GH inh	PrPC surface inh	Mtb FBA inh conf	GDH-TPI counter-2	others
CC(=O)Nc1c(-c2ccc3ccccc3c2)nc2ccccn12	4	13	59*	0	-1	41*	30*
CCCC1OC23CCCCC2C(C#N)(C(=N)O3)C1(C#N)C#N (configuration not stated)	-6	1	37*	·	-8	15	-2	GDH-TPI DR=>10
O=c1ccc(/C=C/c2ccccc2)nn1Cc1ccccc1	28	11	25	·	-7	·	·
COc1ccccc1S(=O)(=O)N[C@H]1C=C[C@H](CC(=O)N2CCN(C)CC2)O[C@@H]1CO	·	·	·	1	·	·	·
COc1ccc(-c2sc3ccccc3c2C#CCO)cc1	5	8	17	0	-10	·	·
COc1ccc(S(=O)(=O)Nc2c(NC3CCCCC3)c3ccccc3oc2=O)cc1Cl	22	-7	29*	-9	4	+	+
COC(=O)c1ccc(C(=O)OC)c(=O)[nH]1	7	7	62*	-1	-1	3	0
Cc1ccccc1S(=O)(=O)N1CC(=O)N2[C@@H](CO)[C@@H](c3ccc(C#CC4CC4)cc3)[C@@H]2C1	·	·	·	0	·	·	·
CC(C)NC(=O)N(C)C[C@H]1OCc2cnnn2CCCC(=O)N([C@@H](C)CO)C[C@@H]1C	·	·	·	0	·	·	·
O=C(C1=C[C@@H](c2ccccc2)C[C@@H](OCc2ccc(CO)cc2)O1)N1CCCC1	·	·	·	0	·	·	·
CCCC(=O)Nc1ccc(-c2nc3ncccc3o2)cc1	3	30	87*	1	5	21	17*
C[C@H]1CN([C@@H](C)CO)C(=O)Cc2cc(NC(=O)Nc3ccccc3)ccc2O[C@H]1CN(C)C(=O)NC1CCCCC1	·	·	·	2	·	·	·
Cn1nnnc1SCSc1nnnn1C	7	9	4	·	-4	·	·
Fc1ccc(CNc2cnccn2)cc1	2	18	71*	·	-8	-3	-5
C[C@H](CO)N1C[C@H](C)[C@H](CN(C)C(=O)C2CC2)OCc2cn(nn2)CCCC1=O	·	·	·	-1	·	·	·
CCOC(=O)c1[nH]c2ccc(OC)cc2c1NC(=O)CCN1CCSCC1	3	5	71*	-1	-6	51*	43*
CN(C(=O)C1CCOC1)c1nnc(-c2ccccn2)s1 (configuration not stated)	-10	19	15	-5	0	·	·
CCOC(=O)c1cc2c(s1)-c1ccccc1CC2	19	19	49*	·	1	7	0
CN(C)CCNc1ncnc2sc(-c3ccccc3)cc12	-10	2	16	3	-5	·	·
COc1ccc(-c2cc(C(F)F)n3ncc(C(=O)NCCCN4CCCC4=O)c3n2)cc1	21	6	31*	1	-5	+	169*
CC(C)SCC(=O)Nc1ncc2c(n1)-c1ccccc1CC2	-5	7	29*	0	-4	3	2
C[C@@H]1CCCCO[C@H](CN(C)Cc2ccc(C(F)(F)F)cc2)[C@@H](C)CN([C@@H](C)CO)C(=O)c2cc(NC(=O)CCCN(C)C)ccc2O1	·	·	·	0	·	·	·
COC(=O)c1[nH]c2ccc(Cl)cc2c1NC(=O)C1CC1	0	17	27	·	-7	·	·
CCC(=O)Nc1ccc2c(c1)C(=O)N(C)C[C@H](OC)[C@H](C)CN(C(=O)COC)[C@H](C)CO2	·	·	·	0	·	·	·
CC1CCCN(S(=O)(=O)c2ccc3c(c2)c(=O)nc2ccccn23)C1 (configuration not stated)	-6	12	66*	2	5	89*	65*
SMILES	Y pestis TopoI	GDH-TPI counter-1	Mtb FBA inh	TcdB GH inh	PrPC surface inh	Mtb FBA inh conf	GDH-TPI counter-2	others
CCOC(=O)c1cnn2c(N)c(C#N)cnc12	2	26	29*	0	-4	51*	37*
CCOC(=O)N1CCN(C(=O)COC(=O)c2ccccc2NCCO)CC1	-1	9	107*	1	-5	77*	78*
Cc1c(C)c2ccc(OCC(=O)N3CC[C@@]4(O)CCCC[C@H]4C3)c(C)c2oc1=O	-2	4	36*	0	-2	104*	92*
CCCN(C)C[C@@H]1Oc2ncc(Br)cc2C(=O)N([C@H](C)CO)C[C@@H]1C	·	·	·	0	·	·	·
Cc1ccc(C)c(N(C(=O)c2snc(C(N)=O)c2N)C(C(=O)NCC2CCCO2)c2cccs2)c1 (configuration not stated)	9	0	36*	0	-21	19	7
COc1ccc(-c2cc(C(F)F)n3ncc(C(=O)N4CCc5ccccc5C4)c3n2)cc1	26	8	30*	1	2	83*	76*
C[C@@H](NC(=O)c1coc(=O)c(Br)c1)c1ccccc1	0	33*	81*	·	-6	72*	52*
Cc1c(C(=O)Nc2ccc(F)cc2)c2ccccn2c1CCc1ccncc1	7	20	32*	-3	4	+	+
c1ccc(-c2csc(-c3ccncc3)n2)cc1	5	2	5	0	-17	·	·
COc1ccc2c(c1OC)C(=O)N1C(C(=O)O)Cc3c([nH]c4ccccc34)C21 (configuration not stated)	-4	0	36*	·	-9	107*	89*
CCOc1ccc2c(CC)cc(=O)oc2c1OCC	-2	4	12	1	19	·	·
CC(=O)N1[C@@H]2c3ccc(-c4cncnc4)c(=O)n3C[C@H]1[C@H](CO)[C@H]2C(=O)NC1Cc2ccccc2C1	·	·	·	1	·	·	·
COc1ccc2c(c1)cc(C(=O)N[C@@H](Cc1ccccc1)C(=O)N[C@@H](C)C(=O)O)n2C	3	15	59*	0	6	31*	9	GDH-TPI DR=2.5*
COc1ccc2c(CN3CCCC3)cc(=O)oc2c1	·	·	36*	2	-1	10	-1	GDH-TPI DR=5.1*
COc1cc2[nH]cc(C(=O)NCCc3ccccc3)c(=O)c2cc1OC	6	10	6	·	8	·	·
COc1cc(NS(=O)(=O)c2ccc(N/C=C\C(=O)c3ccc(C)cc3)cc2)nc(OC)n1	7	26	30*	·	-6	36*	22*
COCC(=O)N(C)c1nnc(-c2ccccn2)s1	6	6	52*	·	-7	92*	69*
Cc1ccc(C)c(S(=O)(=O)C(C#N)c2nc3ccccc3nc2N2CCCC2)c1 (configuration not stated)	7	-12	5	·	-1	·	·
CSc1nc(SCC(=O)NC(c2ccccc2)c2ccccc2)c2c3c(sc2n1)CN(C)CC3	11	13	14	·	4	·	·
Cc1ccc(S(=O)(=O)N(C)C)cc1NC(=S)Nc1cccc2ccccc12	-14	-3	34*	1	10	+	194*

Assay outcomes (PubChem)
